# Unmarked numbers belong to inactive results. Results filed as inconclusive are left out. A call without a number means that no potency is given here. Activity calls are given as the source filed them. Unless noted, calls come from the whole dose curve; as a rule, active = well fitted curve in the direction sought with a large enough effect; inconclusive = small, poorly fitted or top-dose-only effect, or another doubt; inactive = no such curve, though single readings can be large; an effect the other way counts as inactive or inconclusive.
# Columns and labels:
# [1] = S16 Schwann cell viability assay (CellTiter-Glo assay) (AID 624031);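 note: cellular ATP luminescence as a viability measure; nearly all actives have a fitted effect of over 70% in size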
# Summary of the method: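 Native S16 rat Schwann cells in DMEM/10% FBS without phenol red were incubated overnight, then exposed to compounds for 24 h at 37 °C/5% CO2. Viability was read as ATP luminescence (CellTiter-Glo), normalized to no-cell wells and DMSO (0%).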
# ATS189 = assay: qHTS profiling for inhibitors of Plasmodium falciparum proliferation (AID 504749); note: nearly all actives have a fitted effect of over 60% in size; note: potency is the fitted concentration of half-maximal effect; conditions: P. falciparum in erythrocytes, SYBR Green DNA, 72 h; series mostly up to 12.8 µM
# Summary of the method: (§1)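 P. falciparum-infected erythrocytes (0.3% parasitemia, 2.5% hematocrit final) were exposed to compounds for 72 h at 37 C in 5% CO2, then lysed with SYBR Green buffer overnight at room temperature; parasite DNA fluorescence was normalized to artemisinin and DMSO controls.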
# CP191 = assay: as above; conditions: P. falciparum in erythrocytes, SYBR Green DNA, 72 h; series mostly up to 12.8 µM
# Summary of the method: as §1
# CP247 = assay: as above; conditions: P. falciparum in erythrocytes, SYBR Green DNA, 72 h; series mostly up to 12.8 µM
# Summary of the method: as §1
# CP250 = assay: as above; conditions: P. falciparum in erythrocytes, SYBR Green DNA, 72 h; series mostly up to 12.8 µM
# Summary of the method: as §1
# CP256 = assay: as above; conditions: P. falciparum in erythrocytes, SYBR Green DNA, 72 h; series mostly up to 12.8 µM
# Summary of the method: as §1
# CP262 = assay: as above; conditions: P. falciparum in erythrocytes, SYBR Green DNA, 72 h; series mostly up to 12.8 µM
# Summary of the method: as §1
# CP325 = assay: as above; conditions: P. falciparum in erythrocytes, SYBR Green DNA, 72 h; series mostly up to 12.8 µM
# Summary of the method: as §1
# Dd2 = assay: as above; conditions: P. falciparum in erythrocytes, SYBR Green DNA, 72 h; series mostly up to 12.8 µM
# Summary of the method: as §1
# HB3 = assay: as above; conditions: P. falciparum in erythrocytes, SYBR Green DNA, 72 h; series mostly up to 12.8 µM
# Summary of the method: as §1
# JCK = assay: as above; conditions: P. falciparum in erythrocytes, SYBR Green DNA, 72 h; series mostly up to 12.8 µM
# Summary of the method: as §1
# N140 = assay: as above; conditions: P. falciparum in erythrocytes, SYBR Green DNA, 72 h; series mostly up to 12.8 µM
# Summary of the method: as §1
# PC15 = assay: as above; conditions: P. falciparum in erythrocytes, SYBR Green DNA, 72 h; series mostly up to 12.8 µM
# Summary of the method: as §1
# PC49 = assay: as above; conditions: P. falciparum in erythrocytes, SYBR Green DNA, 72 h; series mostly up to 12.8 µM
# Summary of the method: as §1
# SC27B = assay: as above; conditions: P. falciparum in erythrocytes, SYBR Green DNA, 72 h; series mostly up to 12.8 µM
# Summary of the method: as §1
# TAB113 = assay: as above; conditions: P. falciparum in erythrocytes, SYBR Green DNA, 72 h; series mostly up to 12.8 µM
# Summary of the method: as §1
# CP185 = assay: as above; conditions: P. falciparum in erythrocytes, SYBR Green DNA, 72 h; series mostly up to 12.8 µM
# Summary of the method: as §1
# CP201 = assay: as above; conditions: P. falciparum in erythrocytes, SYBR Green DNA, 72 h; series mostly up to 12.8 µM
# Summary of the method: as §1
# CP329 = assay: as above; conditions: P. falciparum in erythrocytes, SYBR Green DNA, 72 h; series mostly up to 12.8 µM
# Summary of the method: as §1
# [2] = target: Lysosomal acid glucosylceramidase (Homo sapiens) (UniProt P04062); assay: Glucocerebrosidase-p2 (AID 348; in the data active = potency below about 10 µM; note: potency is the fitted concentration of half-maximal effect); conditions: purified GBA, blue fluorogenic substrate, 40 min
# Summary of the method: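 Compounds titrated from 0.6 nM upwards against 0.2 nM enzyme in pH 5.9 citric acid/KH2PO4, taurocholate, tween-20; blue fluorogenic substrate 80 uM, 40 min room temperature, stopped and read Ex 365/Em 440 for AC50.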
# Chain of Lysosomal acid glucosylceramidase (Homo sapiens) (P04062 whole entry, looked up): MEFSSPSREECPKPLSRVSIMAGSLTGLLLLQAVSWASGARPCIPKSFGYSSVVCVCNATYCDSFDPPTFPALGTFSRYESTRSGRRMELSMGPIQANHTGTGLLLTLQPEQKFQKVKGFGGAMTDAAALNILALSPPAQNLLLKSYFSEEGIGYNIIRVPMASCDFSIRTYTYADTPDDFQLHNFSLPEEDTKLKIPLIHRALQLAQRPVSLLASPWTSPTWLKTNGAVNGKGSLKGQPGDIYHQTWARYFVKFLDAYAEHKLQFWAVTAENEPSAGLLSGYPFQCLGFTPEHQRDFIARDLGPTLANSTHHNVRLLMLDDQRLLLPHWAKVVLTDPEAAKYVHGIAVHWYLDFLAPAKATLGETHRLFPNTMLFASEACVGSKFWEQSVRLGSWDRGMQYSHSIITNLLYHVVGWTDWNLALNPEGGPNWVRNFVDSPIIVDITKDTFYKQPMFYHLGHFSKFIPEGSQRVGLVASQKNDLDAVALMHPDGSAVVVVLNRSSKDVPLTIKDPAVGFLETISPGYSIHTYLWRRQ
SMILES,Potency [1],Potency (ATS189),Potency (CP191),Potency (CP247),Potency (CP250),Potency (CP256),Potency (CP262),Potency (CP325),Potency (Dd2),Potency (HB3),Potency (JCK),Potency (N140),Potency (PC15),Potency (PC49),Potency (SC27B),Potency (TAB113),Potency (CP185),Potency (CP201),Potency (CP329),Potency [2] [µM]
NC(=O)c1cc[n+](CC2=C(C(=O)O)N3C(=O)[C@@H](NC(=O)[C@H](c4ccccc4)S(=O)(=O)[O-])[C@@H]3SC2)cc1,inactive,1.58 µM (active),1.41 µM (active),3.55 µM (active),3.98 µM (active),3.55 µM (active),inactive,4.55 µM (active),1.26 µM (active),0.891 µM (active),4.47 µM (active),1.41 µM (active),1 µM (active),3.16 µM (active),2.51 µM (active),1.78 µM (active),,,,
CC(C)(C)NC[C@H](O)c1cc(O)cc(O)c1,inactive,inactive,inactive,inactive,inactive,inactive,,inactive,inactive,inactive,inactive,inactive,inactive,inactive,inactive,inactive,inactive,inactive,inactive,
CN(C)Cc1ccccc1-c1ccc2ncnc(NCc3cccs3)c2c1,,,,,,,,,,,,,,,,,,,,> 11.4
CC(C)CN1CC[C@@]2(CCCN(C(=O)c3cc(C(F)(F)F)cc(C(F)(F)F)c3)C2)C1,,,,,,,,,,,,,,,,,,,,> 11.4
CCCN(CCC)C(=O)[C@@H](CCC(=O)O)NC(=O)c1ccccc1,inactive,inactive,inactive,inactive,inactive,inactive,inactive,inactive,inactive,inactive,inactive,inactive,inactive,inactive,inactive,inactive,inactive,inactive,inactive,
CC[C@]1(C)CC(=O)NC1=O,inactive,inactive,inactive,inactive,inactive,inactive,inactive,inactive,inactive,inactive,inactive,inactive,inactive,inactive,inactive,inactive,inactive,inactive,inactive,
CC(=O)OCC1=C(C(=O)O)N2C(=O)[C@@H](NC(=O)CSc3ccncc3)[C@@H]2SC1,inactive,inactive,inactive,inactive,inactive,inactive,inactive,inactive,inactive,inactive,inactive,inactive,inactive,inactive,inactive,inactive,inactive,inactive,inactive,
N#Cc1cccc(NC(=O)N2CCCC3(CCN(S(=O)(=O)c4ccccc4)CC3)C2)c1,,,,,,,,,,,,,,,,,,,,> 11.4
CCN(CC)CCC[C@H](C)Nc1c2ccc(Cl)cc2nc2ccc(OC)cc12,inactive,0.891 µM (active),0.398 µM (active),1.12 µM (active),0.447 µM (active),0.631 µM (active),0.426 µM (active),0.426 µM (active),0.447 µM (active),0.251 µM (active),3.16 µM (active),0.891 µM (active),0.447 µM (active),1.58 µM (active),1.26 µM (active),0.891 µM (active),0.708 µM (active),1.2 µM (active),1.2 µM (active),
C[C@@H](C(=O)O)c1cccc(C(=O)c2ccccc2)c1,inactive,,,,,,,,,,,,,,,,,,,
CCC[C@H]1C(=O)N2C(N(C)C)=Nc3ccc(C)cc3N2C1=O,inactive,inactive,inactive,inactive,inactive,inactive,inactive,inactive,inactive,inactive,inactive,inactive,inactive,inactive,inactive,inactive,inactive,inactive,inactive,
CN(C)[C@H]1C(=O)C(C(=O)NCN2CCCC2)=C(O)[C@]2(O)C(=O)C3=C(O)c4c(O)cccc4[C@@](C)(O)[C@H]3C[C@@H]12,inactive,inactive,inactive,inactive,inactive,inactive,inactive,inactive,inactive,inactive,inactive,inactive,inactive,inactive,inactive,inactive,inactive,inactive,inactive,
CO[C@H]1C[C@@H](O[C@@H]2[C@H](C)[C@H](O[C@@H]3O[C@@H](C)C[C@@H](N(C)C)[C@@H]3O)[C@H](C)C[C@]3(CO3)C(=O)[C@H](C)[C@H](O)[C@H](C)[C@H](C)OC(=O)[C@@H]2C)O[C@@H](C)[C@H]1O,inactive,inactive,inactive,inactive,inactive,inactive,inactive,inactive,inactive,inactive,inactive,inactive,inactive,inactive,inactive,inactive,inactive,inactive,inactive,
CC[C@H](NC(C)C)[C@H](O)c1ccc(O)c(O)c1,inactive,inactive,inactive,,,inactive,inactive,inactive,inactive,inactive,inactive,inactive,,inactive,inactive,inactive,inactive,inactive,inactive,
CCN(CC)CC#CCOC(=O)[C@@](O)(c1ccccc1)C1CCCCC1,inactive,,,,inactive,,inactive,inactive,,inactive,inactive,inactive,,,inactive,inactive,,,,
